Only some compounds are listed: those with a hit (about 4.6% of all), similar ones and a draw of the others.
D1 agonist – Allosteric Agonists of the Human D1 Dopamine Receptor: qHTS; D(1A) dopamine receptor (Homo sapiens), P21728; HEK293 T-REx D1 cells, calcium flux, agonist mode; activation, % at 2 µM; 360,000 tested, 1% active
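Agonism was scored from calcium flux recorded over 180 s (1 read/s) after pintool compound addition, following a 10-cycle baseline. Cells were inducible force-coupled HEK293 TREx D1, plated overnight at 30 C and loaded with no-wash calcium dye.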
D1 antagonist – Antagonist of Human D 1 Dopamine Receptor: qHTS | D(1A) dopamine receptor (Homo sapiens), P21728 | HEK293 TREx D1 cells, calcium flux, dopamine EC80; stronger effect = lower value | activity change, negative = inhibition, % at 10 µM | 360,000 tested, 3.2% active; in the data active = activity change below about -30%
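Using tetracycline-induced force-coupled D1 Hek293 cells and a calcium dye, signals were followed for 180 s after compound, then for 180 s after EC80 dopamine, to detect inhibitors.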
D1 PAM – Potentiators of Human D1 Dopamine Receptor: qHTS | HEK293 TREx D1 cells, calcium flux, dopamine EC20 potentiation | 360,000 tested, 0.036% active | potentiation, % at 10 µM | D(1A) dopamine receptor (Homo sapiens), P21728; in the data active = potentiation above about 30%
TRHR agonist – qHTS for Small Molecule Agonists and Allosteric Enhancers of Human TRH Receptor: Primary Screen for Agonists | Thyrotropin-releasing hormone receptor (Homo sapiens), P34981 | TRHR cells, calcium flux fluo-8, FDSS agonist mode | activation, % at 2 µM | 360,000 tested, 0.18% active
Target sequence (P34981 whole entry, looked up): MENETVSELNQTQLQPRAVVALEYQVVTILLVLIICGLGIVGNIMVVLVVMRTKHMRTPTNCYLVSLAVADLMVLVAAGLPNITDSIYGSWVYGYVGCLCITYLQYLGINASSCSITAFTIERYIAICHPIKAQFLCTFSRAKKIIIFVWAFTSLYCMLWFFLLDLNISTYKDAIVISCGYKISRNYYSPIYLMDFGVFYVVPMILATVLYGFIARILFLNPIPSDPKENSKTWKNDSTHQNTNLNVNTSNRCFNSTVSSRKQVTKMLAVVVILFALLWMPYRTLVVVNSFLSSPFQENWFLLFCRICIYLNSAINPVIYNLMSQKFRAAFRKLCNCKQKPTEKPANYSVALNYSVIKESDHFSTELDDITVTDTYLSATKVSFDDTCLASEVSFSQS
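TRHR-expressing cells, plated overnight in medium with 10% serum, were loaded with fluo-8 calcium dye at room temperature. After a 10 s baseline, library compound was pin-added and calcium release was recorded kinetically (ex 480/em 530) as agonist response.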
TRHR enhancer – qHTS for Small Molecule Agonists and Allosteric Enhancers of Human TRH Receptor: Primary Screen for Enhancers. TRHR cells, fluo-8 calcium fluorescence, EC20 TRH enhancement. AID 493056, 2011. 360,000 tested, 0.66% active. enhancement, % at 2 µM. Thyrotropin-releasing hormone receptor (Homo sapiens), P34981; in the data active = enhancement above about 30%
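Enhancer read-out: after compound pinning and an initial kinetic agonist-mode read, an EC20 of TRH (10 nM final) was injected and fluo-8 calcium signal (Ex 480/Em 530) followed at 1 s/cycle for 100 cycles in TRHR-expressing cells.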
Numbers stand for hits; 0 = inactive; - = not tested or not shown. Rule as the data show it, unless noted: active = activation above about 30%; inactive = the rest.

SMILES | D1 agonist | D1 antagonist | D1 PAM | TRHR agonist | TRHR enhancer
COc1ccc(-c2nc(-c3ccc(Br)o3)no2)cc1OC | 0 | 0 | 0 | 0 | 0
COC(=O)c1cc(NC(=O)Cn2ncc3c2-c2ccccc2OC3)cc(C(=O)OC)c1 | 0 | 0 | 0 | 0 | 0
Cc1cccc(C(=O)N/N=C/c2ccncc2)c1 | 0 | -37 | 0 | 0 | 0
COCCCN(C(=S)Nc1cccc(Cl)c1)C(C)c1ccncc1 (configuration not stated) | 0 | 0 | 0 | 0 | 37
CCOc1ccc(NC(=O)CSC2=Nc3ccccc3C3=NC(CC(=O)NCc4ccc5c(c4)OCO5)C(=O)N23)cc1 (configuration not stated) | 0 | -30 | 0 | 0 | 0
CCN(CC)S(=O)(=O)c1cc(-c2nnc(Nc3ccc(OC)c(C(N)=O)c3)c3ccccc23)ccc1C | 0 | 0 | 0 | 0 | 0
C#CCOCCOCCOCCNc1nc(N2CCN(C(=O)CCCCCCCCCCNC(=O)[C@H]([C@@H](C)CC)n3cc(CCCCCN)nn3)CC2)nc(N2CCN(C(=O)CCCCCCCCCCNC(=O)[C@H](CCCCN)n3cc(CCCC(=O)O)nn3)CC2)n1 | 35 | 0 | 0 | 0 | 0
CN1CCN(c2ccc(NC(=O)c3ccc(Oc4ccccc4)cc3)cc2)CC1 | 0 | -58 | - | 0 | 0
CC(=O)N1N=C(c2cccc(Cl)c2)OC1c1ccc(C(C)C)cc1 (configuration not stated) | 0 | 0 | 0 | 0 | 0
CCN(CC)CCSc1nc2ccccc2n1Cc1ccccc1 | 0 | -38.6 | 0 | 0 | 0
CCOC(=O)c1c(S(=O)(=O)NCC(=O)Nc2ccc(C)c(Cl)c2)c(C)n(C)c1C | 0 | 0 | 0 | 0 | 0
O=S(=O)(NC1CCCC1)c1cccc(-c2nnc(-c3ccccc3)o2)c1 | 0 | 0 | 0 | 0 | 0
COc1cccc(C(=O)/C=C/Nc2ccc(S(=O)(=O)Nc3ccc(C(C)=O)cc3)cc2)c1 | 0 | -34 | 0 | 0 | 0
O=C(Cc1cccs1)NC1CC(=O)N(c2cccc(F)c2)C1 (configuration not stated) | 0 | - | 0 | 0 | 0
COc1ccc(-n2ccnc2SCC(=O)Nc2ccc(F)cc2F)cc1 | 0 | 0 | 0 | 0 | 0
Cc1ccc(C(=O)CCC(=O)OCC(=O)Nc2nnc(-c3ccccc3)o2)cc1 | 0 | -50.0 | 0 | 0 | 40.5
Nc1ccc2nc3c(=O)n(CCc4ccccc4)c(=O)[nH]c3nc2c1 | 435 | 0 | 0 | 164 | 58
CC(=O)Nc1ccc(OCC(=O)N(CC(C)C)C2CCS(=O)(=O)C2)cc1 (configuration not stated) | 0 | 0 | 0 | 0 | 0
COc1cccc(C(=O)Nc2ccccc2OCc2cc(=O)n3ccccc3n2)c1 | 0 | -34 | 0 | 0 | 0
Cc1ccc(C(=O)NC2CCCc3c2cnn3-c2ccc(F)cc2F)cn1 (configuration not stated) | 0 | 0 | 0 | 0 | 0
Nn1c(SCc2cccc(F)c2)nnc1-c1cccnc1 | 0 | -31.4 | 0 | 0 | 0
CCOC(=O)c1cnn(-c2ccc(NS(=O)(=O)c3ccc(Cl)cc3)cc2)c1C(F)(F)F | 0 | -62.5 | 0 | 0 | 0
CCc1cccc(NC(=O)C(Cc2ccccc2)n2cccc2)c1 (configuration not stated) | 0 | 0 | 0 | 0 | 0
O=C(Nc1ccc2c(c1)OCCO2)N1CCN(c2ccc(F)cc2)CC1 | 0 | 0 | 0 | 0 | 0
O=C(N[C@H]1CCCCNC1=O)c1cc(COc2ccc(F)cc2F)on1 | 0 | 0 | 0 | 0 | 0
SMILES | D1 agonist | D1 antagonist | D1 PAM | TRHR agonist | TRHR enhancer
O=C(NCc1ccccn1)c1cc(-c2ccccc2Cl)nc2ccccc12 | 0 | -32 | 0 | 0 | 0
COc1ccccc1C(=O)N1CCN(Cc2ccc3c(c2)OCO3)CC1 | 0 | 0 | 0 | 0 | 0
Cc1ccc(S(=O)(=O)NCCc2csc(-c3cccc(F)c3)n2)cc1 | 0 | 0 | 0 | 0 | 0
O=C(N/N=C/c1cc(Cl)cc([N+](=O)[O-])c1O)c1ccccc1NS(=O)(=O)c1cccs1 | 0 | -30.4 | 0 | 0 | 0
COC(=O)c1c(NC(=O)C2CC=CCC2C(=O)O)sc2c1CCCCC2 (configuration not stated) | 0 | 0 | 0 | 0 | 31
CCCCCCCCCCCCCCCC(=O)OC(CC(=O)O)C[N+](C)(C)C (configuration not stated) | 74.5 | -33.7 | 0 | 0 | 0
CCOC(=O)N1CCC(Nc2c(OCC)c(=O)c2=O)CC1 | 0 | -34 | 0 | 0 | 0
Cc1ccc(C(=O)O/N=C(\N)c2cccc([N+](=O)[O-])c2)cc1 | 0 | 0 | 0 | 0 | 0
CCOC(=O)c1c(C)[nH]c(C)c1C(=O)COC(=O)c1cccc(S(=O)(=O)N(CC)CC)c1 | 0 | -49.1 | 0 | 0 | 0

Compound activity from PubChem BioAssay.
